The source of these data is PMC4336329 (PLoS ONE, 2015).

Out of some 310,000 compounds screened, about 14,000 (4.5%) showed an effect of 50% or more. Effects have a minus sign here. The entries come from a sample that favours strong results as a whole.
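Note: peak tail current of the secondary pulse compared with the same well before compound.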

The target of this experiment is human ether-à-go-go-related gene (hERG) potassium channel (human, UniProt Q12809). The experiment is described as follows: primary screen, population patch clamp on CHO cells stably expressing hERG; higher = less effect of the substance.
Sequence of human ether-à-go-go-related gene (hERG) potassium channel (Q12809 whole entry, looked up): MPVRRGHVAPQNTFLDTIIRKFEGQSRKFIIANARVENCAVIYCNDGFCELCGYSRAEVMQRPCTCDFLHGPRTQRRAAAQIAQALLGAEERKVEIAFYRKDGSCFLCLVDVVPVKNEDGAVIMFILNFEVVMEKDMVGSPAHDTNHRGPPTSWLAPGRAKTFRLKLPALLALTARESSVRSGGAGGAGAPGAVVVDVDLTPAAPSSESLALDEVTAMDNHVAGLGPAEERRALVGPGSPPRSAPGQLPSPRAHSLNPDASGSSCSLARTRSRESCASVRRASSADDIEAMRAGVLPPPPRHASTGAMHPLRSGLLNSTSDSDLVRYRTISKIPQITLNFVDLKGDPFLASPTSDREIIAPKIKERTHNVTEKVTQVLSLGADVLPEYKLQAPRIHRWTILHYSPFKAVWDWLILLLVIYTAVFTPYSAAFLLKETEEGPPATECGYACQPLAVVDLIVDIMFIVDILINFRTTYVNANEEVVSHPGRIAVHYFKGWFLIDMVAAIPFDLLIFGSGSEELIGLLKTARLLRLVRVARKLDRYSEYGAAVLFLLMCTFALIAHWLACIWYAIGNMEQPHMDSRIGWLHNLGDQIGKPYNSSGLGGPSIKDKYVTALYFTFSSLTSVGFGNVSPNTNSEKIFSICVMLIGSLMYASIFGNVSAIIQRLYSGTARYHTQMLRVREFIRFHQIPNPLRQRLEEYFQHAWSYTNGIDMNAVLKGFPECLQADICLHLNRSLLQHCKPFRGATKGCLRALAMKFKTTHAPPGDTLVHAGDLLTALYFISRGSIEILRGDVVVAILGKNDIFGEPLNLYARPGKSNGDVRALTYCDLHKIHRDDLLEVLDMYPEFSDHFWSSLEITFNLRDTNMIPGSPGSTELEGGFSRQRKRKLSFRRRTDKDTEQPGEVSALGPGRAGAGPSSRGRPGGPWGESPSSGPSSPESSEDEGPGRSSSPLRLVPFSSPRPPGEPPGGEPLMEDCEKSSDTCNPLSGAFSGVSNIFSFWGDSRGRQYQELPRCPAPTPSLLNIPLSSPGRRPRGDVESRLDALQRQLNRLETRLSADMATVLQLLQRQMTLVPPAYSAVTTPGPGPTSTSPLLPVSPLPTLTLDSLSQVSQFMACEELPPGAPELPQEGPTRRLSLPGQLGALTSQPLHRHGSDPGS
As to `CCOC(=O)CSc1nnc(Cc2ccccc2)n1CC1CCCO1` (stereo not drawn), the “hERG current change (%, negative = inhibition) at 10uM” value is given as 5%.
The figure for `Cc1cc(=O)n(C)c(=O)n1CCCCCCN1CCCC1.O=C(O)C(=O)O` is 8.96%; for `Cc1ccnc(NC(=S)NC(=O)c2ccco2)c1` it is -10.3%.
With `COc1cc(CNCCN2CCOCC2)ccc1OCc1ccccc1Cl.Cl`, the “hERG current change (%, negative = inhibition) at 10uM” value turned out to be -45.7%.
The figure for `COc1ccc(CCn2c(N3CCOCC3)nc3c2c(=O)[nH]c(=O)n3C)cc1` is -15.5%.
The figure for `Cl.Fc1ccc(CN2C3=NCCCN3c3ccccc32)cc1` is -71.2%; for `CC(=O)OC1(c2ccccc2)CCN(C)CC1(C)C.Cl` (stereo not drawn) it is 35.4%.
As for `Brc1cccc(C=Nc2cccc3ncccc23)c1`, the figure is 7.37%; as for `COc1ccc(NC(=O)Nc2nnc(-c3ccccc3SCc3ccccc3)s2)cc1`, 13.6%; as for `COc1ccc(CN2CCC(n3nccc3NC(=O)C3CC3)CC2)c(Cl)c1OC`, -39.2%.
`CCS(=O)(=O)Nc1cccc(C(=C2CCCCC2)c2cnc[nH]2)c1`: the “hERG current change (%, negative = inhibition) at 10uM” value is recorded as -30.2%.
For `CC(=O)Nc1nc(C)c(-c2nc3ccc([N+](=O)[O-])cc3[nH]2)s1`, the “hERG current change (%, negative = inhibition) at 10uM” value was 13.9%.
The figure for `CC(C)(C)c1ccc(Cn2c(=N)n(CC(O)c3ccco3)c3ccccc32)cc1.Cl` (stereo not drawn) is -71.9%.
The figure for `O=C(NCc1ccc(F)cc1)c1cc(S(=O)(=O)N2CCOCC2)ccc1F` is -20.6%.
For the molecule `Cc1sc2nc(C(C)Nc3ccccc3N3CCOCC3)[nH]c(=O)c2c1C` (stereo not drawn), the “hERG current change (%, negative = inhibition) at 10uM” value turned out to be 11.1%.
The figure for `COc1ccccc1N1CCN(Cc2cccc(Br)c2)CC1.O=C(O)C(=O)O` is -5.27%; for `Cc1ccc(N2CC(C)Cn3c2nc2c3c(=O)[nH]c(=O)n2C)cc1C` (stereo not drawn) it is -10.9%; for `COc1ccccc1OCC(=O)Nc1ccc2c(c1)C(=O)N(CC1CCCO1)C2=O` (stereo not drawn) it is -19.3%.
As for `Cl.Fc1ccc(COc2ccc(Br)cc2CNCc2ccncc2)cc1`, the figure is -74.7%; as for `Brc1ccc(OCc2ccccc2)c(CNCc2ccncc2)c1.Cl`, -19.9%.
For `CNC(=S)N1CCn2cccc2C1c1cccnc1` (stereo not drawn), the “hERG current change (%, negative = inhibition) at 10uM” value was 6.45%.
In the case of `COCCOc1cc(NC(=O)c2cccc(OC)c2)c(Cl)cc1Cl`, the “hERG current change (%, negative = inhibition) at 10uM” value was 6.22%.
As for `Cc1ccc(C(=O)OCC(=O)Nc2ccc(F)c(Cl)c2)o1`, the figure is 17%; as for `COc1ccc(C2=NS(=O)(=O)N(C)C(C(=O)NCc3ccc(F)cc3)=C2)cc1OC`, -59%; as for `COC(=O)C1CCN(c2ccc([N+](=O)[O-])cc2[N+](=O)[O-])CC1`, -0.88%.
The figure for `COc1cc(SC)ccc1C(=O)N1CCN(Cc2ccc3c(c2)OCO3)CC1` is -34.3%; for `CC(=O)Nc1cc(C(=O)N2CCc3ccccc3C2)ccc1Sc1ccc(C)cc1` it is -53.6%; for `Cc1ccc(-c2csc3ncn(CC(=O)N4CCOCC4)c(=O)c23)cc1C` it is -5.43%.
`CCN(CC)CCCNC(=O)c1cc(Nc2ccc(OC)cc2)nc2ccccc12`: the “hERG current change (%, negative = inhibition) at 10uM” value was -53.8%.
Regarding `O=C(CSc1ccc2nnc(-c3cccc(F)c3)n2n1)NCc1ccco1`, the “hERG current change (%, negative = inhibition) at 10uM” value was -65.5%.
The figure for `CCOc1cc2[nH]c(=S)n(CCCC(=O)NCc3ccco3)c(=O)c2cc1OCC` is -7.08%.
The figure for `Cc1cc(/C=C(\C#N)C(=O)Nc2ccccc2)c(C)n1-c1cccnc1` is 8.27%.
As for `CC(NC(=O)COC(=O)c1cn(-c2ccccc2)nc1-c1cccs1)c1ccccc1` (stereo not drawn), the figure is 0.115%; as for `Cn1cc(CN2CCN(c3ccccc3)CC2)c2ccccc21`, -54%; as for `O=C(NCC1CCCO1)c1ccc(NC(=O)c2cccc(Br)c2)cc1` (stereo not drawn), 16.4%.
Regarding `Cn1cc(CN2CCN(c3cnccn3)CC2)c(-c2cccc(Cl)c2)n1`, the “hERG current change (%, negative = inhibition) at 10uM” value came out at 6.29%.
For the molecule `Cl.O=C(CCN1Cc2ccccc2C1)c1ccc2c(c1)OCCO2`, the “hERG current change (%, negative = inhibition) at 10uM” value stood at -8.74%.
The figure for `CCN(CC)S(=O)(=O)c1ccc(-c2cn3cc(Cl)ccc3n2)cc1` is 2.07%; for `Cl.Nc1nc(N2CCN(C(=O)c3ccco3)CC2)nc2ccccc12` it is -49.4%.
The figure for `Nc1nc2n(n1)C(c1ccccc1Cl)CC(c1ccc(F)cc1)N2` (stereo not drawn) is -25.1%; for `CCN1CCC[C@H]1CNC(=O)c1c(O)c(Cl)cc(Cl)c1OC` it is -10.4%; for `O=C(Nc1cccc(-c2cccc(F)c2)c1)C1CCN(C2CCC2)CC1` it is -71.5%.
